Source: PubChem BioAssay (NCI)
About 83,000 compounds went through this panel and 20% of them were active in at least one assay; those are over-represented in the sample as a whole.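 Note: values are percent growth. 100 is the growth of untreated cells, values between 100 and 0 indicate rising inhibition; between -100 and 0 indicates cell death.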 Values without a mark were called inactive. Calls of active or inactive are those of the source. The calls were made as follows: active = growth percent below 10; inactive = the rest.

Columns and labels:
Test in all cases: NCI-60 one-dose screen, 48 h (100 = growth as untreated, 0 = no growth, -100 = all killed)
Conditions in all cases: 10 µM
SR leukemia = tested on: SR leukemia
RPMI-8226 leukemia = tested on: RPMI-8226 leukemia
OVCAR-8 ovarian = tested on: OVCAR-8 ovarian
OVCAR-5 ovarian = tested on: OVCAR-5 ovarian
OVCAR-4 ovarian = tested on: OVCAR-4 ovarian
SK-OV-3 ovarian = tested on: SK-OV-3 ovarian
IGROV1 ovarian = tested on: IGROV1 ovarian
OVCAR-3 ovarian = tested on: OVCAR-3 ovarian
HS 578T breast = tested on: HS 578T breast
NCI/ADR-RES ovarian = tested on: NCI/ADR-RES ovarian

| SMILES | growth (SR leukemia) | growth (RPMI-8226 leukemia) | growth (OVCAR-8 ovarian) | growth (OVCAR-5 ovarian) | growth (OVCAR-4 ovarian) | growth (SK-OV-3 ovarian) | growth (IGROV1 ovarian) | growth (OVCAR-3 ovarian) | growth (HS 578T breast) | growth (NCI/ADR-RES ovarian) |
| --- | --- | --- | --- | --- | --- | --- | --- | --- | --- | --- |
| COc1cc(/C=C/C(=O)c2ccc(C(F)(F)F)cc2)ccc1Oc1nc(Nc2ccc(F)cc2)nc(N(C)C)n1 | 30.4% | 13.5% | 85% | 92.7% | 69.8% | 103% | 91.4% | 79.6% | 91.6% | 66.7% |
| CCCCSc1nc(Nc2ccc(/C(C)=N/NC(N)=S)cc2)c(C#N)c(-c2ccc(OC)cc2)n1 | 40.2% | 67.8% | 11.8% | 130% | -43.9% (active) | 94.9% | 68.4% | -27.2% (active) | 20.3% | 25.8% |
| COc1cccc(/C=C2\N=C(C)N(CCc3ccc(S(N)(=O)=O)cc3)C2=O)c1 | 82.1% | 97.2% | 102% | 99.8% | 104% | 112% | 103% | 113% | 98.6% | 104% |
| CN1C(=O)N(C)C2SC(N/N=C/c3ccccc3)=NC21 (stereo not given) | 13.6% | 97.4% | 97.1% | 94.4% | 94.6% | 95.7% | 64.5% | 25.1% | 66.1% | 44.6% |
| C/C(=N\N=C\c1ccc(Cl)c([N+](=O)[O-])c1)c1ccc2c(c1)Nc1ccccc1S2 | 44.1% | 33.3% | 6.83% (active) | 72.8% | 23.7% | 94.8% | 60.3% | 27.5% | 0.197% (active) | 11.7% |
| COc1ccc(-c2c(N)c(=O)n(C)c3ccccc23)cc1 | 36.3% | 25.1% | 73.9% | 76.7% | 56.5% | 100% | 46.5% | 51.5% | 66.9% | 58.5% |
| CN1CCN(c2ccc(C(=O)/C=C/c3cc(C(F)(F)F)ccc3Cl)cc2)CC1 | 1.37% (active) | 3.72% (active) | -51.5% (active) | -91% (active) | -36.5% (active) | 6.75% (active) | -82.7% (active) | -37.7% (active) | 3.68% (active) | -56.9% (active) |
| O=C(CNc1nc(-c2ccccc2)cs1)Nc1cccc(Cl)c1 | -15% (active) | 26% | 32.1% | 40.9% | 32.5% | 37.7% | 29.4% | 32.2% | 32.4% | 19.5% |
| Nc1nc(Nc2ccccc2)nn1Cc1c(Cl)cccc1Cl | 25% | 27.1% | 42.3% | 46.6% | 39.7% | 51.3% | 11.2% | 54.6% | 29.3% | 10.6% |
| COc1ccc2[nH]cc(/C=N/Nc3ccc(Br)cn3)c2c1 | 3.07% (active) | -11.4% (active) | 34% | 55.3% | 53.2% | 65.7% | 10.3% | 31.1% | 25.8% | 7.9% (active) |
| CCCCSc1nc(Nc2ccc(/C(C)=N/NC(N)=S)cc2)c(C#N)c(-c2ccccc2)n1 | 61.6% | 47.3% | 15.1% | 60.4% | 5.32% (active) | 108% | 57.6% | 13.4% | 43.6% | 25.3% |
| CN1C(=O)N(C)C2SC(N/N=C/c3ccccc3F)=NC21 (stereo not given) | 16.4% | 90.9% | 88.4% | 86.7% | 92.7% | 88% | 56.6% | 6.19% (active) | 85.6% | 30.6% |
| COc1cc(/C=N/NC(=O)c2ccc3nc(-c4ccc(Cl)cc4)[nH]c3c2)cc(OC)c1OC | -6.5% (active) | -23.9% (active) | -62.7% (active) | 62.6% | -51.6% (active) | -25% (active) | 7.62% (active) | -90% (active) | -52.1% (active) | 75.7% |
| C#CCNC(=O)CCC(=O)OC[C@]12CC[C@@H](C(=C)C)[C@@H]1C1CC[C@@H]3[C@@]4(C)CCCNC(C)(C)[C@@H]4CC[C@@]3(C)[C@]1(C)CC2 (stereo not given in full) | -7.1% (active) | -6.58% (active) | -59.9% (active) | 47.3% | 30.3% | 26.9% | -3.31% (active) | -71% (active) | 14.4% | -75.1% (active) |
| COc1ccc(CN2[C@H](C(=O)NCc3ccc(C(=O)NO)cc3)Cc3c([nH]c4ccccc34)[C@H]2C2CC2)cc1 | 25.5% | 47.3% | 39.3% | 34.4% | 51.8% | 62% | 50.5% | 48.7% | 32.6% | 84% |
| O=C(CSc1nnc(-c2ccc3nc(-c4ccccc4)[nH]c3c2)o1)Nc1ccc(Cl)cc1 | 29.1% | 29.6% | 21.2% | 65.1% | 61.9% | 55.9% | 52.6% | 62.9% | 16.7% | 38.5% |
| COc1nccnc1NS(=O)(=O)c1ccc(NC2=C(Cl)C(=O)c3nc(C)ccc3C2=O)cc1 | 115% | 94.5% | 99.5% | 112% | 86.5% | 91.4% | 113% | 83.2% | 92.8% | 92.4% |
| O=C(CNc1nc(-c2ccccc2)cs1)Nc1ccccc1 | 4.25% (active) | 8.69% (active) | 10% | -67.4% (active) | 35% | 11.2% | -7.7% (active) | -12.1% (active) | 14.3% | -22.8% (active) |
| Cc1ccn2c(C(=O)c3ccc(Br)cc3)cc(-c3cc(-c4ccc(N(C)C)cc4)c(C#N)c(N)n3)c2c1 | 64.3% | 83.7% | 38.2% | 66% | 63.3% | 93.8% | 76.6% | 50.2% | 70.2% | 72% |
| COc1cc(/C=C/C(=O)c2ccc(F)cc2)ccc1Oc1nc(Nc2ccc(F)cc2)nc(N(C)C)n1 | 4.07% (active) | 24.2% | 42.7% | 93.1% | 56.1% | 103% | 93.8% | 64.2% | 59.3% | 50.6% |
| Cn1cc(-c2cc(N)n3nc(-c4c[nH]c5ccc(Br)cc45)cc3n2)c2cccnc21 | -23.6% (active) | 3.37% (active) | -68.8% (active) | -87.4% (active) | -42.2% (active) | -72.6% (active) | -69.8% (active) | -78.9% (active) | -38.8% (active) | -55.7% (active) |
| Cc1noc2c(Cc3ccccc3)nn(CC(=O)N/N=C/c3ccc(Br)cc3)c(=O)c12 | 90.6% | 78.6% | 9.24% (active) | 62.5% | -61.9% (active) | 43.8% | 53.4% | -33.6% (active) | 30.7% | 58% |
| Cc1cc(=O)oc2cc(OCCCCOc3ccc(/C=C/C(=O)Nc4ccc(F)c(Cl)c4)cc3)ccc12 | 89% | 92.6% | 85.2% | 101% | 37.9% | 122% | 109% | 97.2% | 111% | 88.7% |
| Cc1ccc2nc3c(nc2c1)c1cc(I)ccc1n3CCN(C)C | 10.8% | 22% | 23.6% | 31.9% | 27.2% | 39% | 13.9% | 40.8% | 23.9% | 12.5% |
| CCOC(=O)C(Cc1ccccc1)N1C(=O)/C(=C/N2N=C(c3ccc(OC)cc3)CC2c2ccc3ccccc3c2)SC1=S (stereo not given) | 6.53% (active) | 4.07% (active) | 17.1% | 39.3% | 35.1% | 9.93% (active) | 13% | 15.1% | 1.03% (active) | 54.1% |
| CCCn1c(=O)c2[nH]c(-c3ccc(OCc4nc5ccc(C#N)cc5[nH]4)cc3)nc2n(CCC)c1=O | 59.5% | 68.9% | 66.3% | 113% | 78.9% | 85.5% | 62.2% | 68% | 40% | 97.1% |
